From PubChem BioAssay (Tox21) come the findings set out here.

Molecules are shown by their SMILES. Records with an inconclusive call do not appear. A call without a number means that no potency is given here. The source made the active and inactive calls. Calls come from the whole dose curve.
Potency is the fitted concentration of half-maximal effect.

The assay in a line: qHTS assay for small molecule agonists of the antioxidant response element (ARE) signaling pathway - cell viability counter screen (AID 743203). Note: nearly all actives have a fitted effect of over 55% in size. The note with it: ARE-bla HepG2 viability, CellTiter-Glo luminescence, 16 h; series mostly up to 73.3 µM. The text has this:
National Center for Advancing Translational Sciences [NCATS]
NIH Chemical Genomics Center [NCGC]
U.S. Environmental Protection Agency [EPA]
National Institutes of Environmental Health Sciences [NIEHS]
National Toxicology Program [NTP]
U.S. Food and Drug Administration [FDA]
Oxidative stress has been implicated in the pathogenesis of a variety of diseases ranging from cancer to neurodegeneration. The antioxidant response element (ARE) signaling pathway plays an important role in the amelioration of oxidative stress. The CellSensor ARE-bla HepG2 cell line (Invitrogen) can be used for analyzing the Nrf2/antioxidant response signaling pathway. Nrf2 (NF-E2-related factor 2) and Nrf1 are transcription factors that bind to AREs and activate these genes. The CellSensor ARE-bla Hep G2 cell line contains a beta-lactamase reporter gene under control of the Antioxidant Response Element (ARE) stably integrated into HepG2 cells. The activation of the report gene under culture conditions can be detected by fluorescence intensity. This cell line has been used to screen the Tox21 10K compound library to identify agonists that induce oxidative stress. The cytotoxicity of the Tox21 compound library against the ARE-bla cell line was tested in parallel by measuring the cell viability using CellTiter-Glo assay (Promega, Madison, WI) in the same wells.
Tox21 Assay Protocol Summary:
ARE-bla HepG2 cells were dispensed at 2,000 cells/5 ul/well in 1536-well white wall/solid bottom plates using a Multidrop Combi (ThermoFisher Scientific, Waltham, MA) dispenser. After the assay plates were incubated at 37C/5% CO2 for 5 hrs, 23 nL of compounds dissolved in DMSO, positive controls or DMSO only was transferred to the assay plate by a pintool work station (Kalypsys, San Diego, CA). The plates were incubated at 37C/5% CO2 for 16 hrs, followed by addition of 4 ul/well of CellTiter-Glo reagent into the assay plates using a Flying Reagent Dispenser (Aurora Discovery, San Diego, CA). After 30 min incubation at room temperature, the luminescence intensity in the assay plates was measured using a ViewLux (PerkinElmer, Shelton, CT) plate reader.
In general terms: Quantitative high-throughput screening tests each substance at several concentrations.
As to `O=[N+]([O-])c1cc(C2CCCCC2)c(O)c([N+](=O)[O-])c1`, the Potency is 24.3 µM (active).
For `C[C@@H](O)[C@H]1C(=O)N2C(C(=O)O)=C([C@H]3CCCO3)S[C@H]12` the value was “inactive”; for `CO[C@]1(NC(=O)CSC(F)F)C(=O)N2C(C(=O)O)=C(CSc3nnnn3CCO)CO[C@H]21`, “inactive”.
The entry for `CCn1cc(C(=O)O)c(=O)c2cc(F)c(N3CCNCC3)cc21` is “inactive”; for `CC1=C(Br)C(=O)C(Br)=C/C1=C(/c1ccccc1S(=O)(=O)O)c1cc(Br)c(O)c(Br)c1C` it is “inactive”.
On to `Cc1[nH]cnc1CN1CCc2c(c3ccccc3n2C)C1=O`, for which the Potency result was “inactive”.
For `CC1(C)S[C@@H]2[C@H](NC(=O)C(c3ccccc3)S(=O)(=O)O)C(=O)N2[C@H]1C(=O)O` (stereo not given in full) the value was “inactive”; for `CC1=Nc2ccc3ccccc3c2C1(C)C`, “inactive”; for `COC(=O)[C@H]1[C@H]2C[C@@H]3c4[nH]c5cc(OC)ccc5c4CCN3C[C@H]2C[C@@H](OC(=O)/C=C/c2ccc(O)c(OC)c2)[C@@H]1OC`, “inactive”.
The entry for `CCC1NC(=O)c2cc(S(N)(=O)=O)c(Cl)cc2N1` (stereo not given) is “inactive”; for `Cc1ccc(Cl)c(Nc2ccccc2C(=O)O)c1Cl` it is “inactive”.
In the case of `Cc1cc(C)cc(N)c1`, the Potency entry was “inactive”.
The entry for `Cc1ccc(OC(=O)c2ccccc2O)cc1` is “inactive”; for `CN1CC(=O)N2[C@H](c3ccc4c(c3)OCO4)c3[nH]c4ccccc4c3C[C@@H]2C1=O` it is “inactive”.
The entry for `CC(C)(O)c1ccc(CNC(=O)c2cccnc2Oc2ccc3nonc3c2)cc1` is “inactive”; for `CC(=O)NC1(c2cccc(F)c2)CCN(CC[C@@]2(c3ccc(Cl)c(Cl)c3)CN(c3ccccc3)C(=O)CO2)CC1` it is 19.4 µM (active); for `CCCCN(CCCC)C(C(N)=O)c1ccc(OC)cc1` (stereo not given) it is “inactive”.
The entry for `CC(C)=CC(=O)C=C(C)C` is “inactive”; for `Nc1nc2ccc([N+](=O)[O-])cc2s1` it is “inactive”; for `Cc1cc(C)c(N)cc1C` it is “inactive”.
With `CC(=O)Nc1cc(S(=O)(=O)O)cc2cc(S(=O)(=O)O)c(N=Nc3ccccc3)c(O)c12`, the Potency entry was “inactive”.
The entry for `CC(=O)c1ccc([N+](=O)[O-])cc1` is “inactive”.
The entry for `CCOC(=O)[C@H](CCc1ccccc1)N[C@@H](C)C(=O)N(CC(=O)O)C1Cc2ccccc2C1` is “inactive”.
For `Cc1ccc(CO)cc1` the value was “inactive”.
On to `CC(C)c1nc(CN(C)C(=O)N[C@H](C(=O)N[C@@H](Cc2ccccc2)C[C@H](O)[C@H](Cc2ccccc2)NC(=O)OCc2cncs2)C(C)C)cs1`, for which the Potency entry is “inactive”.
The entry for `CCOC(=O)c1ccc(O)c(O)c1` is “inactive”; for `CCCCCCNC(=O)n1cc(F)c(=O)[nH]c1=O` it is “inactive”; for `Cc1c(C)c2c(c(C)c1OC(=O)CCC(=O)OCCO)CC[C@@](C)(CCC[C@H](C)CCC[C@H](C)CCCC(C)C)O2` it is “inactive”.
For `CCCCCCCCOc1ccc(C(=O)O)cc1` the value was “inactive”; for `C=C1c2cccc(O)c2C(O)=C2C(=O)[C@]3(O)C(O)=C(C(N)=O)C(=O)[C@@H](N(C)C)[C@@H]3[C@@H](O)[C@H]12`, “inactive”.
For the compound `O=C1CCCCCCCCCCOCCCCO1`, the Potency entry was “inactive”.
For `CCC(OCCCOC)OC(C)=O` (stereo not given) the value was “inactive”.
The entry for `COc1ccccc1N1CCN(CCCCNC(=O)c2ccc(-c3ccc(C(C)=O)cc3)cc2)CC1` is “inactive”; for `O=C1c2ccccc2C(=O)c2c(O)c(O)cc(O)c21` it is “inactive”.
In the case of `CCC=CC#N`, the Potency result is “inactive”.
For `Brc1cc2ccccc2c2ccccc12` the value was “inactive”.
Take `CCCCN1CCCC1C(=O)Nc1c(C)cc(C)cc1C` (stereo not given): the Potency result was “inactive”.
With `O=c1[nH]ncc2ccccc12`, the Potency entry is “inactive”.
For `CC1=C(CC=O)C(C)(C)CCC1` the value was “inactive”; for `Cc1ccc2c(Br)cc(Br)c(O)c2n1`, “inactive”.
